# Hits are enriched below; roughly 6.3% of the tested compounds scored in any of these assays.
# Spn DPM-DC inh: S. pneumoniae DPM-DC inhibitors, primary screen, biochemical, PK/LDH-coupled NADH fluorescence. AID 556, 2006. calls only at 10 µM. purified DPM-DC. 0.49% of 65,000 active. diphosphomevalonate decarboxylase (Streptococcus pneumoniae D39);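 active means the 320 compounds with the highest percent inhibition in the single-dose primary screen, excluding strongly autofluorescent ones, cut at about 32% in these data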;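 further: kinetic rate of NADH fluorescence loss reporting ADP formed by the decarboxylase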
# Spn MK inh: S. pneumoniae MK inhibitors, primary screen, biochemical, PK/LDH-coupled NADH absorbance. inhibition, % at 10 µM. 0.48% of 65,000 active. purified MK, PK/LDH-coupled NADH absorbance 340 nm. AID 555, 2006;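 active means ranked among the strongest by inhibition in the single 10 µM screen, a fixed top-ranked set picked for dose follow-up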
# PMK inhibit: S. pneumoniae PMK inhibitors, primary screen, biochemical, mevalonate pathway, pilot trial included; phosphomevalonate kinase (Streptococcus pneumoniae D39); purified PMK, PK/LDH-coupled NADH absorbance 340 nm; inhibition, % at 10 µM; 0.49% of 65,000 active;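 active means top-ranked compounds by inhibition in the single 10 µM screen, taking a fixed number of the strongest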;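 further: 0% = full reaction with DMSO carrier and 100% = background rate without enzyme reaction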
# Abs 340nm: compound light absorbance at 340 nm, profiling panel, artefact control, biochemical, MLSMR library, data from PS, PMK, MK assays | compound absorbance at 340 nm, fold over control | fold change at 10 µM | AID 708, 2007 | 65,000 tested, under 10 active;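 active means at 10 µM dose, initial 340 nm absorbance at least 2 fold that of control wells; inactive means change under 2 fold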;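 further: initial absorbance extrapolated from kinetic A340 decline of NADH oxidation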
# NADH enzymes: inhibitors of PK/LDH coupling enzymes, profiling panel, artefact control, biochemical, MLSMR library. IC50, µM (titrated, usually from 10 µM), for inactives: at the top dose inhibition. coupled PK/LDH NADH assays, four targets. 0.02% of 65,000 active;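 active means single-dose screening hits from any of four coupled enzyme assays that gave an IC50 when retested across doses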;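 further: the DPM-DC format reads NADH fluorescence rather than 340 nm absorbance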
# Autofluor 339: intrinsic fluorescence of library compounds, ex339/em460 – biochemical, MLSMR library, data from DPM-DC assay, artefact control, profiling panel | compound autofluorescence, ex339/em460 nm, NADH buffer; active compounds read high; 1 = no-compound wells, NADH background | fluorescence fold increase at 10 µM | 5.5% of 65,000 active;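 active means at 10 µM, mean starting fluorescence two-fold or more over control wells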;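 further: signal is the first read of a kinetic run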
# The depositor's hits bear a star; i = inactive; nt = no result given; + = active, no number.
SMILES,Spn DPM-DC inh,Spn MK inh,PMK inhibit,Abs 340nm,NADH enzymes,Autofluor 339
COc1cccc(OC)c1C(=O)N1CCN(Cc2ccccc2C)CC1,i,48*,0,1,17%,0.85
S=c1[nH]nc(C23CC4CC(CC(C4)C2)C3)n1Cc1ccco1,i,20,4,0.96,8%,1.1
CC1=NN(c2ccccc2)C(=O)C1,i,53*,0,1,5%,1
COc1ccc2cc(C(c3nnnn3C3CCCC3)N3CCc4ccccc4C3)c(=O)[nH]c2c1 (stereo not given),i,5,9,1.1,5%,1.4
COCCOC(=O)c1c(C)oc2ccc(OC(=O)c3c(OC)cccc3OC)cc12,i,0,1,1,0%,1.1
Cc1ccc(-c2nc(C#N)c(NCCN3CCCCC3)o2)cc1,nt,4,6,1.1,5%,2.1*
COCCn1cnnc1SCC(=O)Nc1ccccc1C(=O)Nc1ccc2c(c1)OCO2,i,1,15,1,6%,1.1
O=C1c2ccccc2C(Nc2ccc(Cl)cn2)N1c1cccnc1 (stereo not given),i,1,7,1,3%,1.1
CC(C)n1c(=N)c(C(=O)NCCc2ccccc2)cc2c(=O)n3ccccc3nc21,nt,1,3,1,2%,5.1*
COc1ccc(C2C(C#N)=C(C)NC3=C2C(=O)CC(C)(C)C3)c(OC)c1 (stereo not given),nt,3,10,1,4%,1.9
c1ccc(N2CCN(Cc3ccsc3)CC2)nc1,i,36,7,1.1,23%,0.65
c1ccc(-n2nnc3cnccc32)cc1,i,14,12,1,9%,1.1
COC(=O)C1=CN(C2CC2)C=C(C(=O)OC)C1c1ccccc1OC,nt,4,8,1,6%,3.8*
CC(=O)NC(CCS(C)(=O)=O)C(=O)N1CCc2ccccc21 (stereo not given),i,0,19,0.98,6%,1.1
Cc1cc2nn(-c3cccc4ccccc34)nc2cc1N,nt,14,12,1.2,13%,3.6*
COc1ccc2c(c1)c1ncn(CCN3CCCC3)c(=O)c1n2C,nt,9,10,1.1,10%,3.7*
CN(Cc1cccs1)C(=O)COc1ccc(-c2nnco2)cc1,i,9,5,1,5%,1.1
CCCc1ccc(OCc2ccc(C(=O)N3CCN(c4ccccn4)CC3)o2)c(OC)c1,i,3,0,1.1,1%,1.1
CCOC(=O)c1sc2nc(N3CCOCC3)c3c(c2c1N)CCN(C)C3,nt,0,0,1.2,0%,3.7*
O=C(O)c1c(Cl)c(Cl)c(Cl)c(Cl)c1C(=O)N1CCOCC1,i,11,12,0.99,3%,1
O=C(N1CCN(c2ccccn2)CC1)N1c2ccccc2Sc2ccccc21,i,16,11,1,9%,1.1
Clc1ccc2nc(NC3=NCN(CCN4CCOCC4)CN3)nc(-c3ccccc3)c2c1,i,14,14,1,17%,2.2*
Cc1cc2c(C)cc(=O)oc2c2c1NCCC2,nt,12,1,1.1,7%,3.6*
COc1ccc2[nH]c3c(NCCN4CCCCC4)ncnc3c2c1,nt,5,8,1.1,7%,3.7*
CCCCc1cc(=O)oc2cc(OCC(=O)N(CC)CC)ccc12,nt,9,0,1.1,5%,2.2*
SMILES,Spn DPM-DC inh,Spn MK inh,PMK inhibit,Abs 340nm,NADH enzymes,Autofluor 339
O=C(OCCCCN1C(=O)c2ccccc2C1=O)c1n[nH]c2ccccc12,i,3,11,1,2%,1
COc1cc(C2/C(=C(/O)c3ccc(F)cc3)C(=O)C(=O)N2CCCC(=O)O)ccc1O (stereo not given),i,6,3,1.1,3%,1
COc1c[nH]n(C2CCCCC2)c(=O)c1=O,i,23,0,1,8%,1.1
Cc1ccc(S(=O)(=O)/N=C(\CN2CCCCC2)N2CCOCC2)cc1,i,7,8,1,5%,1
O=C(NCc1ccco1)c1cccn2c(=O)c3sccc3nc12,nt,9,0,1.1,2%,2.5*
COCCNC(=O)c1c(N)sc2c1CCCC2,i,2,12,1,11%,2.1*
O=C(CN(CCN1CCOCC1)C(=O)Cn1nnc(-c2ccc(F)cc2)n1)NC1CCCCC1,nt,11,7,1,9%,3.6*
CCOC(=O)c1sc(NC(=O)c2noc3c2CCCC3)c(C(=O)OCC)c1C,nt,12,5,0.98,3%,2.1*
CCS(=O)(=O)c1ccc(O)c(NC(=O)Nc2ccccc2)c1,i,42*,18,1,20%,1
CN(CCc1ccccn1)Cc1ccc(Cl)cc1Cl,i,44*,0,1.1,15%,1.2
COc1ccc(Cn2c(CCCO)nc3ccccc32)cc1OC,i,5,0,1,1%,1
COc1ccc(CN2CCN(c3cc(C)nc4c5c(C)cc(C)nc5nn34)CC2)cc1F,nt,11,5,1,8%,3.9*
O=C(Nc1ccc(-c2nc3ncccc3o2)cc1)c1ccco1,+,11,5,1.4,20%,2.6*
c1csc(-c2nc3ccccc3[nH]2)c1,nt,5,0,1.1,3%,3.6*
Cn1cnnc1SCC(=O)c1cc2ccccc2oc1=O,i,7,6,1,8%,1
Cc1ccc(NC(=O)COC(=O)C2CC2C)c(S(=O)(=O)N2CCCCC2)c1 (stereo not given),i,6,15,0.99,7%,1.1
CCOC(=O)C1CCCN(Cc2ccccc2OCC)C1 (stereo not given),i,41*,0,1.1,14%,1.1
COc1cccc(C(=O)N2CCN(Cc3ccc4c(c3)OCO4)CC2)c1OC,i,8,0,1,3%,1.1
CC(Sc1nc2ccccc2s1)C(=O)N1CCOCC1 (stereo not given),i,7,15,1,8%,0.98
CC1(C)Cc2ccccc2C(N)=C1C#N,i,3,0,1,1%,1
COC(=O)CSc1nc2nc(C)cc(C)n2n1,i,7,2,0.97,5%,1
CCCCOC(=O)CSC1=C(C#N)C(c2ccccc2OC)C(C#N)C(=O)N1 (stereo not given),i,78*,3,0.99,27%,1.1

# Assay outcomes (PubChem BioAssay)
